# About 11,000 (3.1%) of roughly 360,000 compounds were called active. Not shown: some 2% with an inconclusive outcome. No stated cut-off is given here; in the data, active means fluorescence intensity above about 16000; inconclusive means no clear call, values can overlap the other calls; inactive means below that. Many of the other results were omitted from the sample, so actives are more common in it than they were.
# Experiment: compound fluorescence in toxin protease inhibitor counterscreen, primary screen, artefact control for toxin protease inhibitor project, biochemical, multiplex microsphere, HTS (AID 624483)
# Settings: compound autofluorescence counterscreen, microsphere flow cytometry; hits give high values
row,SMILES,fluorescence intensity
1,CC1Cc2[nH][nH]c(=O)c2C(C2CC2)O1 (configuration not stated),6380 (inactive)
2,CCn1c(CSc2nncn2-c2ccc(OC)cc2)nc2cc(S(=O)(=O)N(C)C)ccc21,20000 (active)
3,O=S(=O)(NC1CC1)c1ccc2c3c(cccc13)CC2,4730 (inactive)
4,CCNC(=S)N1CCN(C(=O)c2ccco2)CC1,21900 (active)
5,CCC(C)(C(=O)Nc1ccccc1C)N(C(=O)CNC(C)=O)c1ccc(C)cc1 (configuration not stated),2200 (inactive)
6,Cc1cc2nc(-c3ccco3)c(Cc3cccc(F)c3)n2c(C)c1Br,5860 (inactive)
7,CCN(CC)C(=O)CSC1c2ccccc2C(=O)N1c1ccccc1 (configuration not stated),23100 (active)
8,O=C(CSc1nnc(-c2c[nH]c3ccccc23)o1)c1ccccc1,7930 (inactive)
9,CC(=O)c1cccc(-c2cnc3c(NC=O)cc(-c4ccccc4Oc4ccccc4)cn23)c1,2970 (inactive)
10,COCCCNC(=O)c1cccc2c(-c3ccc(O)c(OC)c3)coc12,3660 (inactive)
11,CC(C)Cn1cnc2c1c(=O)n(CC(=O)NN)c(=O)n2Cc1ccccc1,4610 (inactive)
12,CN(C)CCNC(=O)c1cccc(-c2cnc3c(NC=O)cc(-c4cccc(C(F)(F)F)c4)cn23)c1,3700 (inactive)
13,COc1cccc(NC(=O)C2(C)CCN2Cc2ccccc2Cl)c1 (configuration not stated),3880 (inactive)
14,COc1cc(OC)cc(C(=O)NCC(=O)OCc2csc(-c3ccccc3)n2)c1,9780 (inactive)
15,O=[N+]([O-])c1ccc(C=Nc2ccc(Cl)cc2Cl)s1,22300 (active)
16,C/C(=N\N)c1c(-c2ccccc2)c2cc(Br)ccc2[nH]c1=O,3410 (inactive)
17,CCOC(=O)C1(C)CCCN(C(=O)c2ccc(F)c(Cl)c2)C1 (configuration not stated),3580 (inactive)
18,O=C(NCc1ccco1)c1cccc(-c2ccc3nncn3c2)c1,3920 (inactive)
19,CN(Cc1ccc(C(F)(F)F)cc1)C(=O)[C@H]1O[C@@H](n2cnc3c(N)ncnc32)[C@H](O)[C@@H]1O,4210 (inactive)
20,CCOC(=O)N1CCC(NC(=O)CCc2ccccc2)CC1,3630 (inactive)
21,COc1ccc(CN2CN(C(C)C)CSC2=S)cc1,24500 (active)

row,SMILES,fluorescence intensity
1,CC(=O)N/N=C(\C)c1ccc(Br)cc1Br,4300 (inactive)
2,CCCCNC(=O)CN1C(=O)NC(Cc2ccccc2)(Cc2ccccc2)C1=O,5690 (inactive)
3,Cc1ccc(OCCCC(=O)Nc2ccc(S(=O)(=O)Nc3cc(C)nc(C)n3)cc2)cc1,5510 (inactive)
4,O=C(c1cccc(Br)c1)N1CCN(C2=NS(=O)(=O)c3ccccc32)CC1,5480 (inactive)
5,Cc1cc(Nc2ccc(C(=O)N3CCCCC3)cc2)c2cccc(C)c2n1,3660 (inactive)
6,C=C(C)CNC(=S)Nc1ccc(S(=O)(=O)Nc2cnc3ccccc3n2)cc1,4200 (inactive)
7,O=C(COc1ccc2oc3c(c2c1)CCCC3)Nc1ccccn1,3750 (inactive)
8,COc1ccc(C(=O)CN(C(=O)c2ccc(Cl)cc2)N2C(=O)c3ccccc3C2=O)cc1,17500 (active)
9,COc1ccc2c(c1)C(C)=CC(C)(C)N2C(=O)CNCc1ccc2c(c1)OCO2,21400 (active)
10,c1ccc2c(CNn3cnnc3)cccc2c1,2660 (inactive)
11,COc1ccc(C(O)c2nc(-c3ccc(OC)nc3)cs2)cc1 (configuration not stated),3040 (inactive)
12,COc1ccccc1CN1CCCC(N2CCN(c3ccc(F)cc3)CC2)C1 (configuration not stated),4030 (inactive)
13,Cc1cccc(NC(=O)N(Cc2cc3cc(C)cc(C)c3[nH]c2=O)CC2COCCO2)c1 (configuration not stated),11500 (inactive)
14,Cc1occc1C(=O)Nc1cccc(S(=O)(=O)N2CCOCC2)c1,3850 (inactive)
15,CN(C)C(CNC(=O)c1ccc(OCc2cn3ccccc3n2)cc1)c1ccco1 (configuration not stated),4090 (inactive)
16,COc1ccc(-n2ncc3c(SCC(=O)NNC(C)=O)ncnc32)cc1,3990 (inactive)
17,Nc1nc2cc(Cl)ccc2n1N,6290 (inactive)
18,CN(C(=O)COC(=O)CCCc1c[nH]c2ccccc12)c1c(N)n(Cc2ccccc2)c(=O)[nH]c1=O,3770 (inactive)
19,CC(C)CCOc1ccc(C(=O)Nc2cc(S(=O)(=O)N3CCOCC3)ccc2N2CCOCC2)cc1,3010 (inactive)
20,c1ccc(C[C@H]2CNCCN2CCC23CC4CC(CC(C4)C2)C3)cc1,3210 (inactive)
21,CCOC(=O)C1Nc2ccc(C(F)(F)F)cc2C2C=CCC12 (configuration not stated),2760 (inactive)

row,SMILES,fluorescence intensity
1,CC(=O)NC(c1cccc(F)c1)c1nc(-c2cccc(F)c2)cs1 (configuration not stated),2910 (inactive)
2,COc1ccc(CCNC(=O)C2CCCN(S(=O)(=O)c3ccc(OC)cc3)C2)cc1 (configuration not stated),5700 (inactive)
3,Cn1c(=O)[nH]c(=O)c2c1nc(N(CCO)Cc1ccccc1)n2Cc1ccccc1Cl,19800 (active)
4,O=C(CCC(=O)OCc1ccc(Cl)cc1)Nc1ccccc1,2700 (inactive)
5,O=C(O)c1ccc(F)c(S(=O)(=O)Nc2ccccc2)c1,9990 (inactive)
6,O=C(Nc1ccccc1C(=O)N1CCCCCC1)c1ccccc1Cl,6360 (inactive)
7,O=C(NCc1cccnc1)c1cc(C2CCCN(C(=O)C3CCCCC3)C2)on1 (configuration not stated),3680 (inactive)
8,Cc1cc(C)nc(NNC2=CC(=O)CC(C)(C)C2)n1,2520 (inactive)
9,Cc1ccc(CNC(=O)c2ccc3c(c2)S(=O)(=O)c2ccccc2C3=O)cc1,3750 (inactive)
10,CNC(=S)NNC(=O)c1sccc1OCc1ccccc1,22300 (active)
11,O=C1C(Cl)=C(N2CCOCC2)C(=O)N1c1ccccc1,5720 (inactive)
12,CCOC(=O)Cc1csc(SCC(=O)NC(C)C23CC4CC(CC(C4)C2)C3)n1 (configuration not stated),9570 (inactive)
13,Cc1ccc(NC(=O)Nc2ccc3oc(C)nc3c2)cc1,4170 (inactive)
14,O=C(CCc1ccc(S(=O)(=O)N2CCOCC2)cc1)Nc1ccc2ccccc2c1,21400 (active)
15,COc1ccc(-c2cc(NC=O)c3ncc(-c4cc(OC)c(OC)c(OC)c4)n3c2)c(OC)c1,3920 (inactive)
16,COC(=O)[C@]12CCCCC=C1N(Cc1ccccc1)C(=O)[C@H](CC(=O)NCc1ccc(C)o1)C2,5960 (inactive)
17,COc1ccc(C(N)c2csc(NC(=O)Nc3cccc(C(F)(F)F)c3)n2)cc1 (configuration not stated),3490 (inactive)
18,COc1ccccc1N1CCN(Cc2cc(OC)c3c(c2)OCO3)CC1,3350 (inactive)
19,CN(C)/C=C(\C#N)C(=O)c1cccnc1Oc1ccc(F)cc1F,24800 (active)
20,CN1OC[C@@H]2CN(S(=O)(=O)c3cccc4ccccc34)[C@H](c3ccc(N4CCCCC4)cc3)C[C@@H]21,25600 (active)

# Reference: PubChem BioAssay AID624483 (NMMLSC, 2012)
